Measured values reported in PubChem BioAssay (Tox21).
Results filed as inconclusive are left out. Entries that show only a call come without a potency. Calls of active or inactive are those of the source. Calls follow the shape of the full dose curve.

Molecular target: 5-hydroxytryptamine receptor 2A (Homo sapiens) (UniProt P28223)
Assay: 5-hydroxytryptamine receptor 2A (HTR2A) small molecule antagonists, cell-based qHTS assay (AID 1963586); also: nearly all actives have a fitted effect of over 45% in size; also: potency is read from the fitted curve at half-maximal effect
Conditions: HTR2A-CHO cells, DOI-induced calcium flux, fluorescence; series mostly up to 61.5 µM
Outline: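 CHO cells stably expressing human HTR2A were plated for 18 h at 37 C, then loaded with calcium dye for 1 h. Compounds were preincubated 5 min at room temperature before DOI (4 nM solution) was added. Kinetic fluorescence was read for 3 min.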

Sequence of 5-hydroxytryptamine receptor 2A (Homo sapiens) (P28223 whole entry, looked up): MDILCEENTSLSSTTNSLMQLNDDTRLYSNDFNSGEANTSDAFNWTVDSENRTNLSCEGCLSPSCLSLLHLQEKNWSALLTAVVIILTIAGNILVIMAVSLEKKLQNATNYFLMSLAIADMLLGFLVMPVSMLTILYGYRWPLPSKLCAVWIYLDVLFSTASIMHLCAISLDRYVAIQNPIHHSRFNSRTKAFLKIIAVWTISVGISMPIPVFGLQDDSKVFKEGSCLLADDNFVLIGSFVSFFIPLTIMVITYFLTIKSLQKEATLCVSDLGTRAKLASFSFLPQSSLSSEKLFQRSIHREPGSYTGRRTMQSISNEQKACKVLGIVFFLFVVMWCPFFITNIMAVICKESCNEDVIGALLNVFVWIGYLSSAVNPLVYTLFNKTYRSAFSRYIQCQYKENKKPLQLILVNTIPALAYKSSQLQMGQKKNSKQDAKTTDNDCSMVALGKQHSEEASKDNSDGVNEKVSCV

Q: How did the Potency turn out when `CNCc1cc(F)ccc1Oc1ccc(Cl)c(Cl)c1` was run?
A: 0.266 µM (active)

Q: For `CN(C)CCN(Cc1ccccc1)c1ccccn1`, which Potency is on record?
A: 7.29 µM (active)

Q: `O=S(=O)(Oc1ccc(Cl)cc1)c1ccccc1` was tested. Which Potency did it give?
A: inactive

Q: With `CCc1ncc(C)[nH]1` as the molecule, how does the Potency read?
A: inactive

Q: `O=C1CCCc2c1cc1ccc3cccc4ccc2c1c34` was tested. Which Potency did it give?
A: inactive

Q: Which Potency does the source give for `Oc1ccc2c(c1)-c1ccccc1C2` here?
A: inactive

Q: `CCCCCCCCCCCCCCCCCCNC(=O)OC1CCN(C(=O)OC[C@H](COC(=O)N(Cc2cccc[n+]2CC)C(=O)c2ccccc2OC)OC)CC1` was tested. Which Potency did it give?
A: inactive

Q: For `CC(=O)/C=C/C=C1/C2CCC(C2)C1(C)C` (stereo not drawn), which Potency is on record?
A: inactive

Q: For `CCN(Cc1cccnc1)C(=O)c1cccc(Cl)c1[C@]1(C)C(=O)N(Cc2ccc(OC)cc2OC)c2ccc(Cl)cc21`, which Potency is on record?
A: inactive

Q: How did the Potency turn out when `CCCCCCCCCCCCN1CCCCCC1=O` was run?
A: inactive

Q: For `NC(=O)N1C(=O)C(C(=O)c2cc(Cl)cs2)c2cc(F)c(Cl)cc21` (stereo not drawn), which Potency is on record?
A: inactive

Q: With `O=C(O)c1c2ccccc2cc2ccccc12` as the molecule, how does the Potency read?
A: inactive

Q: With `Cc1cc(NC(=O)C(=O)O)cc(C)c1Oc1ccc(O)c2c1CCC2` as the molecule, how does the Potency read?
A: inactive

Q: Which Potency does the source give for `CCCNC(C)C(=O)Nc1c(C)csc1C(=O)OC` (stereo not drawn) here?
A: inactive

Q: With `OCCCS` as the molecule, how does the Potency read?
A: inactive

Q: How did the Potency turn out when `O=C(O)COc1ccc2ccccc2c1` was run?
A: inactive

Q: How did the Potency turn out when `OCCCCCO` was run?
A: inactive

Q: Which Potency does the source give for `CC1=CC(C)C(C=O)C(C)C1` (stereo not drawn) here?
A: inactive

Q: Which Potency does the source give for `ClCCOCCOCCCl` here?
A: inactive

Q: How did the Potency turn out when `CC(COc1ccccc1)NN` (stereo not drawn) was run?
A: inactive

Q: For `CCCCNC(=O)NCCCC`, which Potency is on record?
A: inactive

Q: Which Potency does the source give for `Cc1coc2ccccc2c1=O` here?
A: inactive

Molecular target: 5-hydroxytryptamine receptor 2A (Homo sapiens) (UniProt P28223)
Assay: 5-hydroxytryptamine receptor 2A (HTR2A) small molecule agonists, cell-based qHTS assay (AID 1963587); also: nearly all actives have a fitted effect of over 30% in size
Conditions: HTR2A-CHO cells, calcium flux fluorescence, agonist mode; series mostly up to 76.8 µM
Outline: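 HTR2A-CHO cells, plated 18 h at 37 C/5% CO2, dye-loaded 1 h at 37 C; compounds in DMSO added by pin tool (agonist mode). Intracellular calcium flux read as kinetic fluorescence on FDSS over 2 min at 1 s intervals.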

Q: With `CC(C)(C)c1cc(/C=C2\SC(=N)NC2=O)cc(C(C)(C)C)c1O` as the molecule, how does the Potency read?
A: inactive

Q: `CN(C)CCN(Cc1ccccc1)c1ccccn1` was tested. Which Potency did it give?
A: inactive

Q: For `CCc1ncc(C)[nH]1`, which Potency is on record?
A: inactive

Q: With `O=C1CCCc2c1cc1ccc3cccc4ccc2c1c34` as the molecule, how does the Potency read?
A: inactive

Q: Which Potency does the source give for `CCCCC/C=C\C/C=C\CCCCCCCC(=O)NC(C)c1ccccc1` (stereo not drawn) here?
A: inactive

Q: `Oc1ccc2c(c1)-c1ccccc1C2` was tested. Which Potency did it give?
A: inactive

Q: For `CSC(=O)c1cccc2nnsc12`, which Potency is on record?
A: inactive

Q: With `CCCCCCCCCCCCCCCCCCNC(=O)OC1CCN(C(=O)OC[C@H](COC(=O)N(Cc2cccc[n+]2CC)C(=O)c2ccccc2OC)OC)CC1` as the molecule, how does the Potency read?
A: inactive

Q: How did the Potency turn out when `CC(=O)/C=C/C=C1/C2CCC(C2)C1(C)C` (stereo not drawn) was run?
A: inactive

Q: How did the Potency turn out when `COc1cc(-c2ccc(=O)[nH]n2)ccc1OC(F)F` was run?
A: inactive

Q: For `CCCCCCCCCCCCN1CCCCCC1=O`, which Potency is on record?
A: inactive

Q: How did the Potency turn out when `COc1ccc(S(=O)(=O)Nc2nnc(CC(C)C)s2)cc1` was run?
A: inactive

Q: For `O=C(O)c1c2ccccc2cc2ccccc12`, which Potency is on record?
A: inactive

Q: `O=C(CCCN1CCN(c2ccc(F)cc2)CC1)NC1c2ccccc2CSc2ccccc21` (stereo not drawn) was tested. Which Potency did it give?
A: inactive

Q: With `COc1ccc(/C=C/c2cc(OC)cc(=O)o2)cc1` as the molecule, how does the Potency read?
A: inactive

Q: For `CCCNC(C)C(=O)Nc1c(C)csc1C(=O)OC` (stereo not drawn), which Potency is on record?
A: inactive

Q: `OCCCS` was tested. Which Potency did it give?
A: inactive

Q: For `O=C(O)COc1ccc2ccccc2c1`, which Potency is on record?
A: inactive

Q: `OCCCCCO` was tested. Which Potency did it give?
A: inactive

Q: For `CC(=O)OCC(=O)[C@@]1(O)[C@H](OC(C)=O)C[C@H]2[C@@H]3CCC4=CC(=O)C=C[C@]4(C)[C@@]3(F)[C@@H](O)C[C@@]21C`, which Potency is on record?
A: inactive

Q: Which Potency does the source give for `NS(=O)(=O)c1ccc(C(=O)O)cc1` here?
A: inactive

Q: `O=C(O)C1(C(=O)Nc2ccc(Cl)cc2Cl)CC1` was tested. Which Potency did it give?
A: inactive

Q: With `CC1=CC(C)C(C=O)C(C)C1` (stereo not drawn) as the molecule, how does the Potency read?
A: inactive

Q: Which Potency does the source give for `ClCCOCCOCCCl` here?
A: inactive

Q: With `CC(COc1ccccc1)NN` (stereo not drawn) as the molecule, how does the Potency read?
A: inactive

Q: With `Cc1coc2ccccc2c1=O` as the molecule, how does the Potency read?
A: inactive
